This is a sample that favours compounds with a hit; in the whole collection about 18% have one here.
VP16 counter = Gal4-VP16 reporter inhibition counter-screen. Drosophila S2 Gal4-VP16 UAS-luciferase, luminescence, 20 h. Potency, µM (highest dose often 53.6 µM), hits mostly inhibitors. actives 3.5% (n = 310,000). AID 2546;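 also: Gal4-VP16 expression switched on by copper sulfate through the metallothionein promoter; nearly all actives have a fitted effect of over 50% in size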
IL1B secr inh = inhibitors of inflammasome signaling (IL-1 beta secretion). activity change, % at 57.5 µM. actives 4.7% (n = 360,000). THP-1 LPS/ATP IL-1B secretion, AlphaLISA, 16 h; hits give low values. AID 743279; in the data active = activity change below about -50%; inconclusive = mostly about -30% to -49%
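Secreted IL-1B measured by AlphaLISA bead assay after 16 h compound exposure of THP-1 cells; compounds (final up to 57.5 uM) added 1 h before LPS (250 ng/mL) and ATP (1.25 mM) stimulation; lower signal means less secretion.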
TDP1 cell CPT = DT40-hTDP1 cell growth loss with CPT; chicken DT40 Tdp1-/-;hTDP1 cells + 20 nM CPT, ATP luminescence, 48 h; Potency, µM (top dose mostly 46.2 µM), most hits filed as inhibitors; actives 12% (n = 420,000); AID 686979; also: nearly all actives have a fitted effect of over 55% in size
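Chicken DT40 Tdp1-/- cells stably complemented with human TDP1 were seeded at 400 cells/well in medium containing 20 nM camptothecin, exposed to pin-transferred compounds, and grown at 37 °C for at least 48 hr. Viability was read as ATP luminescence.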
LDHA block = blocks human lactate dehydrogenase A; P00338; purified LDHA, NADH/diaphorase-resazurin fluorescence; hits give low values; activity change, % (values are at about 110 or 230 µM); actives 0.15% (n = 480,000); in the data active = activity change below about -30%; inconclusive = mostly about -25% to -30%
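Human LDH5 at 2 nM final in Tris HCl pH 7.4 with 0.06 mM NADH and 0.2 mM pyruvate, reacted 5 minutes at room temperature. Remaining NADH coupled via diaphorase/resazurin; resorufin fluorescence read at 0 and 20 minutes, normalized to enzyme-free and DMSO wells.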
RORg inh = ROR gamma (mouse) transcription inhibition; P51450; AID 2551; Potency, µM (series often up to 53.6 µM), usual class: inhibitors; Drosophila S2 Gal4-RORgamma UAS-luciferase reporter, 20 h; actives 5.4% (n = 310,000); also: nearly all actives have a fitted effect of over 60% in size
Target sequence (P51450 whole entry, looked up, the tested form may be a part): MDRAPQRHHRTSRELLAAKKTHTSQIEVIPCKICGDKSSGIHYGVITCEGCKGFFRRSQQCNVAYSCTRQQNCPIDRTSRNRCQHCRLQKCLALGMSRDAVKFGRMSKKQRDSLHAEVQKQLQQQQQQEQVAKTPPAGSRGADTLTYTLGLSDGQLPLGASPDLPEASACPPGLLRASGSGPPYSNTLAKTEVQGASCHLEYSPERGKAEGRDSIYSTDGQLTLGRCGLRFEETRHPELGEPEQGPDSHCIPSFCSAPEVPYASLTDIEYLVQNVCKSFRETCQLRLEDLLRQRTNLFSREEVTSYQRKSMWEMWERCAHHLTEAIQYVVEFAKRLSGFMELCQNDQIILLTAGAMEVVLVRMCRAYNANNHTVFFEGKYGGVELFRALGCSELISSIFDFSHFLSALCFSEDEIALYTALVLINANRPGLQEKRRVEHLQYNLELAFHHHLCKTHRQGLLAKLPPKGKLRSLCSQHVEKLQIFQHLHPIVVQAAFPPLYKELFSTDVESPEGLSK
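In this cell-based reporter format, copper sulfate (700 uM final) drives Gal4–ROR gamma fusion expression from a metallothionein promoter in Drosophila Schneider cells; compounds preincubated 1 hr, reporter read after 20 hr at ambient temperature.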
DT40 TDP1 no CPT = qHTS for Inhibitors of human tyrosyl-DNA phosphodiesterase 1 (TDP1): qHTS in cells in absence of CPT; DT40 Tdp1-/- hTDP1 cells, no CPT, ATP luminescence, 48 h; Potency, µM (top dose mostly 46.2 µM), most hits filed as inhibitors; actives 15% (n = 420,000); also: nearly all actives have a fitted effect of over 55% in size
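Seeded 400 DT40-hTDP1 cells/well (vehicle DMSO, no 20 nM CPT); pinned compounds; ≥48 hr at 37 °C; CellTiter-Glo luminescence as viability measure.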
Hits are given with their value; - = inactive; ? = inconclusive; . = no result given. Unless noted, calls follow the shape of the dose curve; as a rule, active = well fitted curve in the direction sought with a large enough effect; inconclusive = small, poorly fitted or top-dose-only effect, or another doubt; inactive = no such curve, though single readings can be large; an effect the other way counts as inactive or inconclusive.

SMILES | VP16 counter | IL1B secr inh | TDP1 cell CPT | LDHA block | RORg inh | DT40 TDP1 no CPT
COc1ccc(/C=N/Nc2nonc2N)cc1 | - | - | - | - | - | -
CNS(=O)(=O)c1cnccc1N1CCN(c2cccc(Cl)c2)CC1 | - | - | - | - | - | ?
O=C(COC(=O)/C=C/c1ccc(S(=O)(=O)N2CCOCC2)cc1)NCc1ccccc1 | - | - | 7.3µM | - | - | 13µM
C/C(=N/NC(=S)NC1CCCCC1)c1ccc(C(C)(C)C)cc1 | . | . | . | - | . | .
CC(NC(=O)C12CC3CC(CC(C3)C1)C2)C(=O)N/N=C/C1=C(N2CCOCC2)C(=C\c2cccc([N+](=O)[O-])c2)/CC1 (stereo unspecified) | - | - | ? | - | - | 12µM
O=[N+]([O-])c1ccccc1/C=C/C=N/Nc1ccc(S(=O)(=O)Nc2ccccc2)cc1[N+](=O)[O-] | . | . | . | - | . | .
O=C(CNS(=O)(=O)c1ccccc1)NCC(=O)OCc1ccc(Br)cc1 | - | - | 20.6µM | - | - | ?
CCc1ccc(CNc2ncc(-c3cccc(OC)c3)n2C)cc1 | . | . | 4.11µM | - | . | 4.11µM
N#C/C(=C\c1ccc(O)cc1)C(=O)NCC1CCCO1 (stereo unspecified) | . | . | . | - | . | .
C=CCOc1c(Cl)cc(CNc2ccc(N(C)C)cc2)cc1OC | - | - | 6.51µM | - | - | 6.51µM
O=C(NC(=S)Nc1ccccn1)c1ccccc1 | ? | - | - | - | ? | ?
O=C(Cc1ccccc1)NNC(=S)NCc1ccccc1 | . | . | . | - | . | .
N=C(N=C(N)N)N1CCc2ccccc21 | - | - | ? | - | - | 13µM
CCN(CC)CCN(C(=O)c1ccco1)c1nc2c(C)cccc2s1 | . | . | 15µM | - | . | 21µM
O=C(NC(=S)Nc1ccc(-c2ccc(CO)o2)cc1)c1cccs1 | - | - | - | - | ? | ?
Cc1ccccc1C(=O)NC(=S)NCCc1ccccc1 | ? | - | ? | - | 7.94µM | ?
CC(CNC(=O)c1cc2ccccc2o1)N1CCCC1 (stereo unspecified) | . | . | . | - | . | .
COc1cccc(C(=O)OC(C)C(=O)Nc2ccc3c(c2)OCO3)c1 (stereo unspecified) | . | - | 13µM | - | . | 8.2µM
CN1C2C=CC(=O)C1C1C(=O)N(c3ccccc3)C(=O)C12 (stereo unspecified) | . | -118.3 | 18.4µM | - | . | 18.4µM
CCn1c2c(c(=O)[nH]c1=O)C(c1cccc(F)c1)C1=C(COC1=O)N2 (stereo unspecified) | . | . | . | - | . | .
Cc1ccc(Sc2ccc(NC(=O)c3ccccc3)cc2)c(C)c1 | . | . | . | - | . | .
CCc1ccc(-c2[nH]c3c(c2-c2sc(C)c(C(=O)OC)c2O)c(=O)[nH]c(=O)n3C)cc1 | . | . | 7.3µM | - | . | 5.8µM
COc1ccc(NC(=O)Nc2nc3cc(C)c(C)cc3s2)cc1OC | . | . | . | - | . | .
COc1ccc(-c2nc3ccc(C(=O)NCC(OC)OC)cc3nc2-c2ccc(OC)c(OC)c2)cc1OC | - | - | ? | - | - | ?
Cc1ccc2c(c1)C=CC(C)N2C(=O)c1ccccc1 (stereo unspecified) | - | - | ? | - | - | 16µM
SMILES | VP16 counter | IL1B secr inh | TDP1 cell CPT | LDHA block | RORg inh | DT40 TDP1 no CPT
COc1ccc(OC)c(NC(=O)c2ccc3c(c2)c(C)c(C)n3Cc2ccc(F)cc2)c1 | . | . | ? | - | . | 21µM
CCOc1nc2ccccc2nc1N1CCC(C(N)=O)CC1 | . | . | . | - | . | .
O=S(=O)(c1ccc(Oc2ccc(Cl)cc2)c(S(=O)(=O)N2CCCCC2)c1)N1CCCCC1 | - | - | ? | - | - | 15µM
CC1Oc2ccccc2C=C1/C=N/NC(=O)c1ccccc1 (stereo unspecified) | ? | - | 9.2µM | - | - | 25.9µM
Cc1ccc(CNc2ncnc3c2cnn3-c2ccccc2)cc1 | - | - | - | - | - | -
CCN(C(=O)C1=COCCO1)c1nc2c(C)cccc2s1 | . | - | - | - | . | -

Screens (PubChem BioAssay)
